About 83,000 compounds went through this panel and 20% of them were active in at least one assay; those are over-represented in the sample as a whole.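 Percent growth is the endpoint: 0 to 100 indicates growth inhibition (40 means 60% inhibition), 0 means no net growth, and negative values indicate cell death.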 A number with no mark means an inactive call. Activity calls are given as the source filed them. How the source made its calls: active means growth percent below 10; inactive means the rest.

This experiment has as its system 786-0 renal. In words: NCI-60 one-dose screen, 48 h (100 = growth as untreated, 0 = no growth, -100 = all killed). Particulars: 10 µM unless noted.
As to `COc1ccc(-c2cc(NC(=O)Nc3ccc4ncsc4c3)no2)cc1`, the growth is 99.1%.

Consider `O=[N+]([O-])c1ccccc1/C=N\NC(=S)N/N=C/c1ccccc1[N+](=O)[O-]`, for which the growth was 74.9%.

With `O=C1c2cc3c(cc2-c2c1c1ccc(F)cc1c(=O)n2C[C@H](O)[C@H](O)[C@H](O)CO)OCO3`, the growth was 0.283% (active).

On to `Cc1ccc2c(C(C[N+](=O)[O-])c3ccccc3F)c(-c3ccccc3)[nH]c2c1` (stereo not drawn), for which the growth is 56.7%.

Take `COc1ccc(CCNc2nc(SC)nc(-c3cccc([N+](=O)[O-])c3)c2C#N)cc1OC`: the growth was 93.2%.

In the case of `O=C(CCN1C(=O)/C(=C/c2ccc(Cl)cc2)SC1=S)NCCCN1CCOCC1`, the growth is 107%.

Regarding `Cc1nn(-c2cc(=O)[nH]c3ccc(Cl)cc23)c(N)c1C#N`, the growth was 106%.

`COC[C@H](C)n1c(C2CCOCC2)nc2cnc3cc(-c4c(C)noc4C)c(OC)cc3c21`: the growth was 51.6%.

Regarding `COc1cc(C(=O)Oc2ccccc2OC(=O)c2cc(OC)c(OC)c(OC)c2)cc(OC)c1OC`, the growth is 118%.

For `COc1ccc(/C=C\c2cc(OC)c(OC)c(OC)c2)cc1OCC(=O)Nc1ccc2nc(C)sc2c1`, the growth is 79.6%.

For `COc1cc2c(cc1O)CC[C@@H]1[C@@H]2CC[C@]2(C)[C@@H](OCCCN(C)C)CC[C@@H]12`, the growth was -83.8% (active).

With `CC(=O)Oc1ccc(Cl)cc1CN(C(C)=O)C1CCCCC1`, the growth is 90%.

`O=C(/C=C/c1cccc([N+](=O)[O-])c1)c1ccc(O)c(CN2CCN(c3cc4c(cc3F)c(=O)c(C(=O)O)cn4C3CC3)CC2)c1`: the growth was -11.2% (active).

For `O=C1c2cc3c(cc2-c2c1c1ccc(Cl)cc1c(=O)n2CCCN1CCOCC1)OCO3`, the growth is 34.2%.

For the compound `COc1ccc(-n2nc(C)c3c(Oc4ccc(NC(=O)Nc5c(Cl)cccc5Cl)cc4)ncnc32)cc1`, the growth is 110%.

In the case of `CCOc1cc2c(cc1OCC)C(c1cc(OC)c(O)cc1Cl)NCC2` (stereo not drawn), the growth was 84.1%.

For `COC(=O)c1ccc(NC(=O)c2ccc(-c3cccc([N+](=O)[O-])c3)o2)cc1`, the growth is 103%.

Consider `COc1ccc(-c2cc(-c3ccc(Nc4ccnc5cc(Cl)ccc45)cc3)nc(N3CCOCC3)n2)cc1`, for which the growth is 69.6%.

For the compound `O=C(COc1cccc(/C=C2\CSc3ccccc3C2=O)c1)Nc1nccs1`, the growth is 101%.

In the case of `N#C/C(=C\c1ccc(-c2ccc(Cl)c(Cl)c2)o1)c1nc(-c2ccco2)cs1`, the growth is 110%.

For the compound `CN(C)c1ccc(N=Nc2ccc(Br)cn2)c(O)c1`, the growth is 20.5%.

With `C#CCOc1ccc2ncnc(Nc3cccc(CNC(=O)CCl)c3)c2c1`, the growth was 25.7% [8.25 µM].

For `Cn1cc(-c2nonc2-c2c[nH]c3ccccc23)c2cccnc21`, the growth was 65.8%.

For the compound `O=CNc1ccc2c(c1)Cc1cccc(NC=O)c1-2`, the growth is 104%.

For the compound `Cn1c(O)c(N=NC(=O)c2cc(-c3ccccc3)on2)c2ccccc21`, the growth was 100%.

In the case of `CC1=C/C(=C(\c2ccc(N(C)C)cc2)c2ccc([N+](C)(C)C)cc2)C=CC1=[N+](C)C`, the growth was 94.7%.

On to `COc1cc2c(cc1-c1c(C)noc1C)ncc1nc(C3CCCC3)n([C@H](C)COC(F)F)c12`, for which the growth was 45.9%.

`Clc1ccc2c(NCCNc3nc(N4CCCCC4)nc4ccccc34)ccnc2c1`: the growth was -36.9% (active).

Regarding `COc1ccc2[nH]cc(-c3noc(C(=O)c4cn(C)c5ccc(F)cc45)n3)c2c1`, the growth was 103%.

On to `O=c1cc(CSc2nnc(-c3ccc(F)cc3)o2)c2ccc3ccccc3c2o1`, for which the growth is 104%.

As to `O=C1Nc2ccc(Br)cc2C12Oc1ccccc1C1CC(c3ccc(F)cc3)=NN12` (stereo not drawn), the growth was 105%.

Regarding `FC(F)(F)c1ccc(-c2cn3nc(-c4c[nH]c5ccc(Br)cc45)sc3n2)cc1`, the growth is 106%.

Turning to `COc1cc(/C=C/c2cc(/C=C/c3ccc(O)c(OC)c3)n(-c3c(Cl)cccc3Cl)c(=O)n2)ccc1O`, the growth is 29.7%.

With `C=CCSSc1ncnc2c1ncn2C1OC(CO)C(O)C1O` (stereo not drawn), the growth was 14.6%.

With `O=Nc1c(O)c(Cl)cc2ccccc12`, the growth was 105%.

Regarding `Cc1cc2nc3[nH]c4ccccc4c3nc2cc1C`, the growth is 79.3%.

Consider `COc1cc(-c2nn(C)nc2-c2cc3ccccc3s2)cc(OC)c1OC`, for which the growth is 36.8%.

On to `CC(=O)OCCC/C(=C/c1cc2ccccc2c2ccccc12)[N+](=O)[O-]`, for which the growth is -89.5% (active).

The values above are taken from PubChem BioAssay (NCI).
